In PubChem BioAssay one finds growth inhibition, inhibition and outcome data, which are given here for 20 molecules.

A word on the inhibition: it is the relative decrease from the control value, in per cent.

A short description of experiment [1]: antimalarial activity against Dd2 strain (AID 2302;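 active means growth inhibition above 50% at the single 2 µM test dose, taken to imply half-maximal potency below 2 µM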;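 further: 0% = DMSO untreated growth and 100% = chloroquine plus artemisinin killed control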). As to conditions: P. falciparum Dd2 in RBCs, LDH growth readout, 72 h; at 2 µM; stronger effect = higher value.
Experiment [2] is described as follows: HepG2 cytotoxicity, primary screen, cytotoxicity control for P. falciparum antimalarial project, cell-based, ATP luminescence (AID 2303;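 active means inhibition above 50%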;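 further: 0% = DMSO wells and 100% = digitonin-killed cells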). The note with it: HepG2 viability, 24-48 h, at 10 µM, stronger effect = higher value.
Experiment [3] deals with L-lactate dehydrogenase (Plasmodium falciparum (isolate CDC / Honduras)) (UniProt Q27743). Description: PfLDH activity inhibition – cell lysate, 3D7 strain, counter-screen for P. falciparum growth inhibition project (AID 2304).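 Further: 0% = vehicle and 100% = reference inhibitor.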 The note with it: P. falciparum 3D7 crude extract, LDH APAD/NBT absorbance; at 2 µM; stronger effect = higher value.
Sequence of L-lactate dehydrogenase (Plasmodium falciparum (isolate CDC / Honduras)) (Q27743 whole entry, looked up): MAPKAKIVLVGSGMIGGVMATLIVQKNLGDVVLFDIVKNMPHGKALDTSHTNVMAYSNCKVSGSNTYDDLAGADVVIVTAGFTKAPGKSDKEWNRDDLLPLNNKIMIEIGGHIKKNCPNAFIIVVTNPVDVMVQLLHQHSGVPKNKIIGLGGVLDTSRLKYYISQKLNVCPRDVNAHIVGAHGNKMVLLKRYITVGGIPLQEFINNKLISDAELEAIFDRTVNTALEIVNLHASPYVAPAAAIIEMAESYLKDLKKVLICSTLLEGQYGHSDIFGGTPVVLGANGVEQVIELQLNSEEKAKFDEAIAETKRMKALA
Experiment [4] can be described thus: inhibition of 3D7 malaria parasite growth – strain 3D7 (AID 2306).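 Further: 0% = DMSO wells and 100% = chloroquine plus artemisinin control wells.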 As to conditions: P. falciparum 3D7 erythrocytic growth, LDH absorbance, 72 h; at 2 µM; stronger effect = higher value.
The target in experiment [5] is Calcium-dependent protein kinase 1 (Plasmodium falciparum (isolate 3D7)) (UniProt P62344). Kind of experiment: PfCDPK1 kinase inhibitors, biochemical, TCAMS library (AID 1159585; cut-off not given, nearly all actives have IC50 up to about 0.98 µM;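 further: inhibitors leave more ATP so luminescence rises with inhibition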). As to conditions: recombinant PfCDPK1, Kinase-Glo ATP depletion luminescence. Background: In Kinase-Glo more light means more ATP remaining.
Sequence of Calcium-dependent protein kinase 1 (Plasmodium falciparum (isolate 3D7)) (P62344 whole entry, looked up): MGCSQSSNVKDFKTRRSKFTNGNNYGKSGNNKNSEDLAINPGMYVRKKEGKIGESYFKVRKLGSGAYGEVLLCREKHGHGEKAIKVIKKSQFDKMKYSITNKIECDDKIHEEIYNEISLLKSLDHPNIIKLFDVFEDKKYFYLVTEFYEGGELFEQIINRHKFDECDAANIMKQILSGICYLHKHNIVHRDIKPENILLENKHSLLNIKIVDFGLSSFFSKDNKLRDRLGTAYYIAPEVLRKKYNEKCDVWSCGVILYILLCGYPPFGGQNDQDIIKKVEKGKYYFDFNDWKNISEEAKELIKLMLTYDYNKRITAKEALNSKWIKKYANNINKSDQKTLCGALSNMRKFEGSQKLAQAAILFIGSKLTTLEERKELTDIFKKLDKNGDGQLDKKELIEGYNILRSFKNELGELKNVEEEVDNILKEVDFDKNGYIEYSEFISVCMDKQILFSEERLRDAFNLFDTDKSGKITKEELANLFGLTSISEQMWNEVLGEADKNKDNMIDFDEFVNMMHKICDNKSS
Experiment [6] deals with Plasmodium falciparum protein kinase 6 (PK6, PF3D7_1337100) (UniProt Q8IDW1). Description: PfPK6 kinase inhibitors, biochemical, TCAMS library (AID 1159586). The note with it: recombinant PfPK6, Kinase-Glo ATP depletion luminescence.
Sequence of Plasmodium falciparum protein kinase 6 (PK6, PF3D7_1337100) (Q8IDW1 1-305): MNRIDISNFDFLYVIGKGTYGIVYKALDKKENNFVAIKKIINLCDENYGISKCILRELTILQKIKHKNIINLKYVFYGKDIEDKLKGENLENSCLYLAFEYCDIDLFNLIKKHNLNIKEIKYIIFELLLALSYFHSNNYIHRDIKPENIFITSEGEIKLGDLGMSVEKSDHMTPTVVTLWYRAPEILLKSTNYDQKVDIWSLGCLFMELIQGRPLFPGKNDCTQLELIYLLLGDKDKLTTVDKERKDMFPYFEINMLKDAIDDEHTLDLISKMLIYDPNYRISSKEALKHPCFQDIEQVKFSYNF
Experiment [7] addresses Protein kinase 7 (PK7), Plasmodium falciparum 3D7 (PF3D7_0213400) (UniProt Q7YTF7). Kind of experiment: inhibition of Plasmodium PK7 catalytic activity – biochemical, TCAMS antimalarial set, Kinase-Glo luminescence (AID 1159587). The note with it: recombinant PfPK7, Kinase-Glo ATP depletion luminescence.
Experiment [8] deals with Calcium-dependent protein kinase 4 (Plasmodium falciparum (isolate 3D7)) (UniProt Q8IBS5). Description: PfCDPK4 kinase inhibitors, biochemical, TCAMS library (AID 1159588; cut-off not given, nearly all actives have IC50 up to about 0.91 µM). As to conditions: recombinant PfCDPK4, Kinase-Glo ATP depletion luminescence.
Sequence of Calcium-dependent protein kinase 4 (Plasmodium falciparum (isolate 3D7)) (Q8IBS5 whole entry, looked up): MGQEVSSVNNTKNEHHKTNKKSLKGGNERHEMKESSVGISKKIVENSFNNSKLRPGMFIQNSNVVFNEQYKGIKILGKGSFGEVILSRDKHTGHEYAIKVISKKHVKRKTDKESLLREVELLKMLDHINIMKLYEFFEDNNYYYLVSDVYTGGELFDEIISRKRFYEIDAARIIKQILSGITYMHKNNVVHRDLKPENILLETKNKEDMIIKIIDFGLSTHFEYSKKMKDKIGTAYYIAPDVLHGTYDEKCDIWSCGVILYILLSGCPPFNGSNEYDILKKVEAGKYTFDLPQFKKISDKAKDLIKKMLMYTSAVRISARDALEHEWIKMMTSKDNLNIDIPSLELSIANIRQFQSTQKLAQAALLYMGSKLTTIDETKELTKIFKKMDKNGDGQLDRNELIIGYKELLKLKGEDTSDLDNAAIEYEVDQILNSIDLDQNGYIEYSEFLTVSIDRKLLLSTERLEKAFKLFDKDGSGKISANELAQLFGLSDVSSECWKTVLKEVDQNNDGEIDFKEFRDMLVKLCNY

A number with no mark means an inactive call. For some of these results: Results with a measured potency or affinity are listed apart. Calls of active or inactive are those of the source. Unless noted, how the calls were made is not given here.

Sequence of Protein kinase 7 (PK7), Plasmodium falciparum 3D7 (PF3D7_0213400) (Q7YTF7 1-343): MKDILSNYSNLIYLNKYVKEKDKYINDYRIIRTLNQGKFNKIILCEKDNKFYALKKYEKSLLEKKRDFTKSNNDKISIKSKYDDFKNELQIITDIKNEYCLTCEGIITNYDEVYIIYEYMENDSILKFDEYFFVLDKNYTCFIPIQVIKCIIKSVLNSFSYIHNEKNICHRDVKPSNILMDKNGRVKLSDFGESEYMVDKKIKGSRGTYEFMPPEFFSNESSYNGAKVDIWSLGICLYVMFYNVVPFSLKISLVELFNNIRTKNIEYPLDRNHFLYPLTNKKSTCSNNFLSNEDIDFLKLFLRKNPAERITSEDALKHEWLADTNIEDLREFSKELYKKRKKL

Take `NC1CCCN(Cc2cccc(-c3ccc(-c4nc5ccccc5[nH]4)cc3)c2)C1` (stereo not given): the figures for the growth inhibition in experiment [1] and in experiment [4] were 73% (active) and 101% (active), respectively. Besides, the inhibition in experiment [2] is 25%; in experiment [3], -6%. In addition, the result in experiment [5], in experiment [6], in experiment [7] and in experiment [8] was inactive.

As to `CC(C)CNCc1cccc(-c2ccc(CNc3ccc(C(=O)c4ccccc4)cc3)cc2)c1`, the growth inhibition in experiment [1] was 0%; in experiment [4] it was 97% (active). For the same molecule, the results for the inhibition in experiment [2] and in experiment [3] were 10% and 0%, respectively. Further, the result in experiment [5], in experiment [6], in experiment [7] and in experiment [8] was inactive.

Consider `COc1ccc(-c2ccc(CNC(=O)c3ccc(Cl)cc3)c(F)c2)cc1CN1CCCN(C)CC1`, for which the growth inhibition in experiment [1] is 48%; in experiment [4], 99% (active). Besides, the inhibition in experiment [2] is 25%; in experiment [3], -5%. The result in experiment [5], in experiment [6], in experiment [7] and in experiment [8] was inactive.

As for `COc1ccc(N2CCN(CCCN3CCN(C(=O)c4ccc(/C=C/c5ccc(Cl)c(Cl)c5)cc4)CC3)CC2)c(OC)c1`, the figures for the growth inhibition in experiment [1] and in experiment [4] were 52% (active) and 93% (active), respectively. The results for the inhibition in experiment [2] and in experiment [3] were 47% and -3%, respectively. Besides, the outcome in experiment [5], in experiment [6], in experiment [7] and in experiment [8] was inactive.

For the molecule `O=C(Nc1cccc(CN2CCN(C(=O)c3cccc(F)c3)CC2)c1)c1cccs1`, the growth inhibition in experiment [1] and in experiment [4] was 95% (active) each time. Moreover, the values for the inhibition in experiment [2] and in experiment [3] were 17% and 1%, respectively. Besides, the result in experiment [5], in experiment [6], in experiment [7] and in experiment [8] was inactive.

Take `Nc1c(-c2ccc(C(=O)NCCNCc3ccccc3)cc2)cnn1-c1ccc(C(F)(F)F)cc1`: the growth inhibition in experiment [1] was 2%; in experiment [4] it was 85% (active). Further, the results for the inhibition in experiment [2] and in experiment [3] were 23% and 1%, respectively. For the same molecule, the result in experiment [5], in experiment [6], in experiment [7] and in experiment [8] was inactive.

Regarding `Cc1cc(C(=O)N(Cc2ccc(-c3ccc(CNCCc4ccc(S(C)(=O)=O)cc4)cn3)cc2)C(C)CN(C)C)ccc1[N+](=O)[O-]` (stereo not given), the figures for the growth inhibition in experiment [1] and in experiment [4] were 46% and 99% (active), respectively. Besides, the figures for the inhibition in experiment [2] and in experiment [3] were 17% and -1%, respectively. For the same molecule, the result in experiment [5], in experiment [6], in experiment [7] and in experiment [8] was inactive.

`CC(C)CCN1CCCN(Cc2ccc(C(=O)Nc3ccc(F)c(F)c3)cc2)CC1`: the growth inhibition was 27% in experiment [1] and 88% (active) in experiment [4]. Further, the results for the inhibition in experiment [2] and in experiment [3] were 36% and 5%, respectively. Also, the outcome in experiment [5], in experiment [6], in experiment [7] and in experiment [8] was inactive.

For `O=C(Nc1cccc(C(F)(F)F)c1)Nc1ccc(F)c([N+](=O)[O-])c1`, the results for the growth inhibition in experiment [1] and in experiment [4] were 100% (active) and 101% (active), respectively. Moreover, the inhibition in experiment [2] is 43%; in experiment [3], -4%. Moreover, the outcome in experiment [5], in experiment [6], in experiment [7] and in experiment [8] was inactive.

Consider `c1ccc(CNCc2cccc(-c3ccc(-c4nc5ccccc5[nH]4)cc3)c2)cc1`, for which the growth inhibition is 39% in experiment [1] and 97% (active) in experiment [4]. Also, the inhibition was 10% in experiment [2] and -5% in experiment [3]. For the same molecule, the result in experiment [5], in experiment [6], in experiment [7] and in experiment [8] was inactive.

Regarding `O=C(Nc1cc(Cl)cc(Cl)c1)c1cc(Cl)c(=O)n(Cc2ccc(Cl)cc2)c1`, the results for the growth inhibition in experiment [1] and in experiment [4] were 57% (active) and 89% (active), respectively. For the same molecule, the inhibition in experiment [2] and in experiment [3] was 7% each time. Also, the outcome in experiment [5], in experiment [6], in experiment [7] and in experiment [8] was inactive.

For `Nc1nc(N)c2c(ccc3c2ccn3Cc2ccccn2)n1`, the growth inhibition is 94% (active) in experiment [1] and 90% (active) in experiment [4]. The inhibition is 66% (active) in experiment [2] and -1% in experiment [3]. In addition, the result in experiment [5], in experiment [6], in experiment [7] and in experiment [8] was inactive.

On to `CCNc1cc(C(=O)N[C@@H](Cc2ccccc2)[C@H](O)CNC2(CC(C)C)CC2)cc(N2CCCCS2(=O)=O)c1`, for which the growth inhibition is 29% in experiment [1] and 87% (active) in experiment [4]. Besides, the figures for the inhibition in experiment [2] and in experiment [3] were -3% and -5%, respectively. Also, the result in experiment [5], in experiment [6], in experiment [7] and in experiment [8] was inactive.

Consider `CCCCNCc1ccc(-c2nc(CN(CCCn3ccnc3)C(=O)C3COc4ccccc4O3)cs2)cc1` (stereo not given), for which the growth inhibition in experiment [1] is 8%; in experiment [4], 93% (active). Also, the inhibition was 6% in experiment [2] and -4% in experiment [3]. Further, the result in experiment [5], in experiment [6], in experiment [7] and in experiment [8] was inactive.

For `COc1ccc(NC(=O)/C=C/c2ccc(-c3ccccc3)cc2)cc1N1CCN(C)CC1`, the growth inhibition was 46% in experiment [1] and 90% (active) in experiment [4]. For the same molecule, the results for the inhibition in experiment [2] and in experiment [3] were 21% and 6%, respectively. In addition, the outcome in experiment [5], in experiment [6], in experiment [7] and in experiment [8] was inactive.

Consider `CC(CCON1C(N)=NC(N)=NC1(C)C)c1ccc(Cl)c(Cl)c1` (stereo not given), for which the growth inhibition in experiment [1] is 97% (active); in experiment [4], 98% (active). The results for the inhibition in experiment [2] and in experiment [3] were 60% (active) and -3%, respectively. Besides, the result in experiment [5], in experiment [6], in experiment [7] and in experiment [8] was inactive.

In the case of `N=C(N)c1ccc(NC(=O)Cc2nc3ccc(C(=N)N)cc3[nH]2)cc1`, the growth inhibition was 81% (active) in experiment [1] and 87% (active) in experiment [4]. Also, the values for the inhibition in experiment [2] and in experiment [3] were 4% and 2%, respectively. In addition, the result in experiment [5], in experiment [6], in experiment [7] and in experiment [8] was inactive.

`CN1CCCN(Cc2ccc(-c3ccc(NS(=O)(=O)c4cccc5cccnc45)cc3)cc2)CC1`: the growth inhibition in experiment [1] was 85% (active); in experiment [4], 99% (active). Further, the inhibition in experiment [2] was 35%; in experiment [3], 5%. Further, the result in experiment [5], in experiment [6], in experiment [7] and in experiment [8] was inactive.

On to `Cc1cc(=O)[nH]c(NC#N)n1`, for which the growth inhibition in experiment [1] was 3%; in experiment [4], 99% (active). Moreover, the inhibition in experiment [2] is 8%; in experiment [3] it was 0%. Moreover, the outcome in experiment [5], in experiment [6], in experiment [7] and in experiment [8] was inactive.

Take `C(=NNc1cc(-c2ccccc2)nc2ccccc12)c1cccnc1`: the growth inhibition in experiment [1] was 13%; in experiment [4] it was 87% (active). In addition, the inhibition in experiment [2] was 23%; in experiment [3], -1%. The result in experiment [5], in experiment [6], in experiment [7] and in experiment [8] was inactive.
